Test results from PubChem BioAssay (NCATS).
Records with an inconclusive call do not appear. Activity calls are given as the source filed them. Unless noted, calls come from the whole dose curve; as a rule, active = well fitted curve in the direction sought with a large enough effect; inconclusive = small, poorly fitted or top-dose-only effect, or another doubt; inactive = no such curve, though single readings can be large; an effect the other way counts as inactive or inconclusive.

Assays:
[1] = biological target: Rap guanine nucleotide exchange factor 3 (Homo sapiens) (UniProt O95398); assay: Counterscreen qHTS for antagonist of cAMP-regulated guanine nucleotide exchange factor 3 (EPAC1) (AID 1645888);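 note: fluorescence loss as bound BODIPY-GDP is released from Rap1B; % of control where 0% means no effect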
Procedure, shortened: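 Rap1B–BODIPY-GDP (250 nM) with 50 uM GDP; compounds pin-transferred to 9.74 nM–152 uM final (activator) or from 7.32 nM upwards (inhibitor). Fluorescence Ex/Em 480/540 nm read at 5 and 30 min, then after adding cAMP or buffer, at room temperature.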

[2] = biological target: DNA repair nuclease/redox regulator APEX1 (Homo sapiens) (UniProt P27695); assay: qHTS Validation Assay for Inhibitors of the Human Apurinic/apyrimidinic Endonuclease 1 (APE1) (AID 1705;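 note: TAMRA fluorescence gain over two minutes as APE1 cuts a quenched THF abasic duplex; series mostly up to about 57 µM; % is set by controls: 0 for no effect and ±100 for the full control effect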)
Sequence of DNA repair nuclease/redox regulator APEX1 (Homo sapiens) (P27695 whole entry, looked up): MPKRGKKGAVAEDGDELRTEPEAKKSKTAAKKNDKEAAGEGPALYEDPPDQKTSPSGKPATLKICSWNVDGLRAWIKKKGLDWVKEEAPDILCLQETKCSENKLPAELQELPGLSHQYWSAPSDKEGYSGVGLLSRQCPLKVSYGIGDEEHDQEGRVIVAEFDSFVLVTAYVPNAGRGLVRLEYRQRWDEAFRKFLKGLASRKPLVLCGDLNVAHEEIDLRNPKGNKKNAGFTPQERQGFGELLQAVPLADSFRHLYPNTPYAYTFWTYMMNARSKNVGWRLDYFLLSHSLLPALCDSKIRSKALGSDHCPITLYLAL
Procedure, shortened: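 qHTS, 1536-well. APE1 + cpd 15 min RT → 50 nM TAMRA/BHQ-2 THF-abasic dsDNA substrate → kinetic fluorescence, 3 reads/60 s; delta(read3−read1) = reaction progress. No-enzyme buffer = negative control.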

[3] = Counterscreen for APE1 Inhibitors: Fluorescent Dye Displacement Validation Assay (AID 1707);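 note: plate controls were ThO with dsDNA and no compound for no effect and ThO without dsDNA for full effect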
Procedure, shortened: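 Thiazole Orange displacement from dsDNA: 250 nM ThO with 50 nM TAMRA-labelled abasic-site (tetrahydrofuran) duplex in 50 mM Tris-HCl pH7.5, 50mM NaCl, 2 mM MgCl2, 0.01% Tween-20. Loss of endpoint fluorescence (ex 480 nm, em 540 nm) flags DNA binders.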

[4] = qHTS for differential inhibitors of proliferation of Plasmodium falciparum line 7G8 (AID 1815);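 note: parasite growth measured after three days of incubation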; note: potency is the fitted concentration of half-maximal effect
[5] = qHTS for differential inhibitors of proliferation of Plasmodium falciparum line GB4 (AID 1816); conditions: Potency: Plasmodium falciparum GB4 proliferation inhibition;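 note: potency is the fitted concentration of half-maximal effect; parasite growth measured after 72 h incubation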
[6] = qHTS for differential inhibitors of proliferation of Plasmodium falciparum line 3D7 (AID 1876); note: potency is the fitted concentration of half-maximal effect
[7] = qHTS for differential inhibitors of proliferation of Plasmodium falciparum line D10 (AID 1877);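 note: parasites grown with compound for 72 h before DNA staining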; note: potency is the fitted concentration of half-maximal effect
[8] = qHTS for differential inhibitors of proliferation of Plasmodium falciparum line W2 (AID 1883); conditions: Potency: Plasmodium falciparum W2 proliferation inhibition;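 note: potency is the fitted concentration of half-maximal effect; parasites grown with compound for 72 h before lysis and staining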
[9] = qHTS for differential inhibitors of proliferation of Plasmodium falciparum line HB3 (AID 1886); conditions: Potency: Plasmodium falciparum HB3 proliferation inhibition;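 note: parasites grown with compound for 72 h before SYBR Green readout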; note: potency is the fitted concentration of half-maximal effect
[10] = biological target: Ferritin light chain (Equus caballus) (UniProt P02791); assay: qHTS Validation Assay for Identification of Novel General Anesthetics (AID 2323); note: series mostly up to about 77 µM; % is set by controls: 0 for no effect and ±100 for the full control effect
Sequence of Ferritin light chain (Equus caballus) (P02791 2-175 limits assumed): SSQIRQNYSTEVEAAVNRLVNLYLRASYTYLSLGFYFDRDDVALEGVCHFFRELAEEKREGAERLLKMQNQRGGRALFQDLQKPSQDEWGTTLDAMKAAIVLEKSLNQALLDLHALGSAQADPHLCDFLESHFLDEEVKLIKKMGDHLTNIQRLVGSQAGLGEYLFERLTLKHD
Procedure, shortened: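 Fluorescence at 535 nm (excitation 380 nm) reported loss of 1-AMA binding to horse-spleen apoferritin (10 uM) in PBS with 50% saturated 1-aminoanthracene, after 10 min room-temperature incubation with compound; values from Hill fits of normalized response.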

[11] = biological target: ATP-dependent DNA helicase Q1 (Homo sapiens) (UniProt P46063); assay: qHTS Validation Assay for Inhibitors of RecQ-Like Dna Helicase 1 (RECQ1) (AID 2353);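 note: plate controls were DMSO vehicle for no effect and enzyme-free control for full effect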
Sequence of ATP-dependent DNA helicase Q1 (Homo sapiens) (P46063 whole entry, looked up): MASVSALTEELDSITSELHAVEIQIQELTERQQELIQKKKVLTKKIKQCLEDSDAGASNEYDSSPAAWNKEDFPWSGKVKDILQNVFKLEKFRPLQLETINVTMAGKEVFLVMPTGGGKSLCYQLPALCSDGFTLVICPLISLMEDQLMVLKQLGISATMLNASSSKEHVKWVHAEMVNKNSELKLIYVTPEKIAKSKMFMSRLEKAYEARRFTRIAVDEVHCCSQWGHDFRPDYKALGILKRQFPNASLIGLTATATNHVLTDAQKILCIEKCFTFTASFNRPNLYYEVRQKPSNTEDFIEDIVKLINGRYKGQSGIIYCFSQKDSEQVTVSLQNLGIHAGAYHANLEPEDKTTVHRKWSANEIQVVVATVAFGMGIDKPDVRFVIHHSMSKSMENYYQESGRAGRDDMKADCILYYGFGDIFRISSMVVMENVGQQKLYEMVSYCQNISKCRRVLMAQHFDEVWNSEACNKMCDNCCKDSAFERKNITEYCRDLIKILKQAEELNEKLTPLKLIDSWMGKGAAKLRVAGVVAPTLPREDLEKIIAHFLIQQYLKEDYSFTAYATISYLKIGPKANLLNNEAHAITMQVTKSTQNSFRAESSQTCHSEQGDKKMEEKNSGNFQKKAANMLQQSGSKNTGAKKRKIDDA
Procedure, shortened: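 50 nM RECQ1T1 preincubated 15 min with compound in Tris pH 8.0 buffer with MgCl2, DTT, Tween-20 and 2.5 ug/ml poly(dI-dC); started with 200 nM TAMRA/BHQ-2 forked duplex and 2 mM ATP. Unwinding read as fluorescence (525/598 nm), two reads 2 h apart.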

[12] = Validation screen for small molecules that induce DNA re-replication in MCF 10A normal breast cells (AID 463097); note: nearly all actives have a fitted effect of over 60% in size; note: potency is the fitted concentration of half-maximal effect
Procedure, shortened: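 Image-based qHTS: normal breast cells are incubated with compound for 48 hr, stained with Hoechst, and scanned for total nuclear fluorescence. Compounds raising the fraction of nuclei with elevated DNA content count as re-replication inducers.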

[13] = Quantitative high throughput screen for delayed death inhibitors of the malarial parasite plastid, 96 hour incubation (AID 488745); note: nearly all actives have a fitted effect of over 70% in size; note: potency is the fitted concentration of half-maximal effect
Procedure, shortened: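 Growth of reporter-bearing P. falciparum in red cells is measured after 96 h with compound, covering two erythrocytic cycles. Luminescence from the integrated luciferase serves as the growth signal.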

[14] = Quantitative high throughput screen for delayed death inhibitors of the malarial parasite plastid, 48 hour incubation (AID 488752); note: nearly all actives have a fitted effect of over 65% in size; note: potency is the fitted concentration of half-maximal effect
Procedure, shortened: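 One parasite generation (48 h, 37 C, 5% CO2) of luciferase-reporter P. falciparum in erythrocytes is run with test compound; decreased luminescence indicates inhibited growth.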

[15] = biological target: M-phase phosphoprotein 8 (Homo sapiens) (UniProt Q99549); assay: qHTS Validation Assay for Inhibitors for MPP8 Chromodomain Interactions with Methylated Histone Tails (AID 488949); note: nearly all actives have a fitted effect of over 55% in size; note: potency is the fitted concentration of half-maximal effect
Sequence of M-phase phosphoprotein 8 (Homo sapiens) (Q99549 whole entry, looked up): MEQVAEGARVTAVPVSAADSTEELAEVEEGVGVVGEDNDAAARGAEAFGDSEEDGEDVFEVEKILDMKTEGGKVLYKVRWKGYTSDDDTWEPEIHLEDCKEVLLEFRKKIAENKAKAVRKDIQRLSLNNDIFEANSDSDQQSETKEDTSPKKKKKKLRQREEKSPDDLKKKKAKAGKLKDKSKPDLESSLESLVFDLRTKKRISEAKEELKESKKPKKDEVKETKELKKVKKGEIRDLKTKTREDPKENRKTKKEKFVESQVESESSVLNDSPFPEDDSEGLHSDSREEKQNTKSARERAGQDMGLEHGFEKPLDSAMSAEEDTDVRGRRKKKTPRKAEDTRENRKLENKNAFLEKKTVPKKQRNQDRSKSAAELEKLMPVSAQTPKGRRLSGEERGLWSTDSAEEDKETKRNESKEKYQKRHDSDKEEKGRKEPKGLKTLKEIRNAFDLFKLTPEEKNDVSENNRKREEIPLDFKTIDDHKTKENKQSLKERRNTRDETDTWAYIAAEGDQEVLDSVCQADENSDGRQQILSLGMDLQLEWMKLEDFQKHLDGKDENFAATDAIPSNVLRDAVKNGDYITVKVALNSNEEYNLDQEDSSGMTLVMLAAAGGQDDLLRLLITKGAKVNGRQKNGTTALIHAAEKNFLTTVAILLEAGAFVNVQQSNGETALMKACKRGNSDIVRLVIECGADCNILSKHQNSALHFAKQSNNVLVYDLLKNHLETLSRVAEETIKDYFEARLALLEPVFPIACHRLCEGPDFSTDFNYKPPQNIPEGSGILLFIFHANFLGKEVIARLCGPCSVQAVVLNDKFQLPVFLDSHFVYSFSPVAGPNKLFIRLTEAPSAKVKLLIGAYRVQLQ
Procedure, shortened: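 50 nM MPP8 + 50 nM b-H3K9me3 peptide, PBS pH 7.4/0.01% Tween-20, 30 min RT; + cpd 30 min RT; + AlphaScreen donor/Ni-chelate acceptor beads 10 ug/mL final, 30 min dark; luminescence read.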

[16] = biological target: Transient receptor potential cation channel subfamily V member 1 (Homo sapiens) (UniProt Q8NER1); assay: HTS Assay for Compounds that Act as Enhancers of the Vanilloid Receptor 1 (AID 488979); note: 0% is about no effect
Sequence of Transient receptor potential cation channel subfamily V member 1 (Homo sapiens) (Q8NER1 whole entry, looked up): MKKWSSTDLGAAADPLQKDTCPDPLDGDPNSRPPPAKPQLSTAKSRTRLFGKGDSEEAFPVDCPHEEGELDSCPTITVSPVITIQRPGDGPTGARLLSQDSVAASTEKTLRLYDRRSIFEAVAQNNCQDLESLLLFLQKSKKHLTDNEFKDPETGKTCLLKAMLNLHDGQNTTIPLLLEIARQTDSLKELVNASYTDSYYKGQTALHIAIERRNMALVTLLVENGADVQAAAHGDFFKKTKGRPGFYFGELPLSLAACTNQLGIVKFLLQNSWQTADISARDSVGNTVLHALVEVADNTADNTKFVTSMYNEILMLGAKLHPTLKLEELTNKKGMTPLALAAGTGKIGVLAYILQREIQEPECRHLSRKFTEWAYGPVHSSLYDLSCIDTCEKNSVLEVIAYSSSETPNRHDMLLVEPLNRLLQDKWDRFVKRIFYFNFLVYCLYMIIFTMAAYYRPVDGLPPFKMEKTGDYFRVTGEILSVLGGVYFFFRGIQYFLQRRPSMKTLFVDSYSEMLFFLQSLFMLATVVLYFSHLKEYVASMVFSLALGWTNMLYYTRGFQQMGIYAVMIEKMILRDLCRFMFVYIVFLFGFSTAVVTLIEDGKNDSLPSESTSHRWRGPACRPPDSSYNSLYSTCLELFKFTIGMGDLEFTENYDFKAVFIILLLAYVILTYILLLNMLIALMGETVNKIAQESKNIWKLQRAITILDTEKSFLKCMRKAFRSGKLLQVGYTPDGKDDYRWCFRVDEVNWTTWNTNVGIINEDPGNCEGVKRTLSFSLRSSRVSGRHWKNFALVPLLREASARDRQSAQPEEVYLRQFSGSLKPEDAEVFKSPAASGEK
Procedure, shortened: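 TRPV1 cells loaded with Fluo-8 calcium dye; compound added and Ca2+ signal (ex 480/em 520 nm) followed 3 min, then capsaicin at EC20 added and read 2 more min to detect enhancement.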

[17] = biological target: Thyrotropin receptor (Homo sapiens) (UniProt P16473); assay: qHTS Assay for Antagonists of the Thyroid Stimulating Hormone Receptor (AID 488980); note: series mostly up to about 58 µM; 0% is about no effect
Sequence of Thyrotropin receptor (Homo sapiens) (P16473 whole entry, looked up): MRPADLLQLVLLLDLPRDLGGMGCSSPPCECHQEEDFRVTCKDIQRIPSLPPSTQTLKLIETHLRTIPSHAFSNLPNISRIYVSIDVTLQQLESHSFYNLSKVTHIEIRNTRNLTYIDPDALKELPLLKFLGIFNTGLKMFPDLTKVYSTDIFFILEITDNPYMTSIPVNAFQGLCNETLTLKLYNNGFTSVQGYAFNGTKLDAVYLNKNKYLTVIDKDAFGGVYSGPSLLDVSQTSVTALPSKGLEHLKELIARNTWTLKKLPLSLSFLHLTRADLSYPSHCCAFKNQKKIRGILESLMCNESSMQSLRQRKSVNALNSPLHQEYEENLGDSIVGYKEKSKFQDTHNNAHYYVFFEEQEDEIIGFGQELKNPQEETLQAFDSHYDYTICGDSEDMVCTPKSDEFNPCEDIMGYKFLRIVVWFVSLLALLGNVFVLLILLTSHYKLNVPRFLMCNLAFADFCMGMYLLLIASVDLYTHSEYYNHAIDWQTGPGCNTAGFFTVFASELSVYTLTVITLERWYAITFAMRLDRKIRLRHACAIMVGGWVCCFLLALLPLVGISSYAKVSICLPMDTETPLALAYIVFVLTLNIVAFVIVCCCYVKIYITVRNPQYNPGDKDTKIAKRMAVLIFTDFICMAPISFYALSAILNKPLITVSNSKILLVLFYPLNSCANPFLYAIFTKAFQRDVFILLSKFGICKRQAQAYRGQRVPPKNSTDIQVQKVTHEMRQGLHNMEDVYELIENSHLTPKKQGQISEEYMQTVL
Procedure, shortened: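 Readout is cAMP by HTRF competition between cellular cAMP and cAMP-d2 for a cryptate-labelled antibody. Antagonism was assessed in TSHR-transfected HEK293 cells stimulated with 4 nM TSH (EC80, final) in the presence of RO 20-1724.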

[18] = biological target: Thyrotropin-releasing hormone receptor (Homo sapiens) (UniProt P34981); assay: qHTS for Small Molecule Agonists and Allosteric Enhancers of Human TRH Receptor: Validation Screen for Agonists (AID 493127;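 active = calcium activation more than 3 SD above the typical response in the agonist read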;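 note: intracellular calcium rise by fluo-8 fluorescence before TRH EC20 addition; 0% is about no effect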); conditions: TRH receptor agonist cell assay; at 2 µM; hits give high values
Sequence of Thyrotropin-releasing hormone receptor (Homo sapiens) (P34981 whole entry, looked up): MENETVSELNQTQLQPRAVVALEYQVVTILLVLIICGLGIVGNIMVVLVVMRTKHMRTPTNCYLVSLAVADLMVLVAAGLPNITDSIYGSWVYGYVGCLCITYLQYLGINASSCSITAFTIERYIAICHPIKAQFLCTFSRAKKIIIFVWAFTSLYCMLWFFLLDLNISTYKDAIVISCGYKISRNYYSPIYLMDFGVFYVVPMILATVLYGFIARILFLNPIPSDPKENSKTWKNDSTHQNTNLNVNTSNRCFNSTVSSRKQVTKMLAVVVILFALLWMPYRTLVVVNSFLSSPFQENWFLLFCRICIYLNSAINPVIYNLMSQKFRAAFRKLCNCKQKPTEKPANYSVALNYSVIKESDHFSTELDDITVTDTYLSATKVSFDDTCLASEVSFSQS
Procedure, shortened: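 Gq-coupled calcium mobilization in TRHR cells after compound addition, monitored kinetically with fluo-8 dye on an FDSS reader.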

[19] = biological target: Galactokinase (Homo sapiens) (UniProt P51570); assay: qHTS Validation Assay for Inhibitors of Human Galactokinase (GALK) (AID 493189); note: 0% is about no effect
Sequence of Galactokinase (Homo sapiens) (P51570 whole entry, looked up): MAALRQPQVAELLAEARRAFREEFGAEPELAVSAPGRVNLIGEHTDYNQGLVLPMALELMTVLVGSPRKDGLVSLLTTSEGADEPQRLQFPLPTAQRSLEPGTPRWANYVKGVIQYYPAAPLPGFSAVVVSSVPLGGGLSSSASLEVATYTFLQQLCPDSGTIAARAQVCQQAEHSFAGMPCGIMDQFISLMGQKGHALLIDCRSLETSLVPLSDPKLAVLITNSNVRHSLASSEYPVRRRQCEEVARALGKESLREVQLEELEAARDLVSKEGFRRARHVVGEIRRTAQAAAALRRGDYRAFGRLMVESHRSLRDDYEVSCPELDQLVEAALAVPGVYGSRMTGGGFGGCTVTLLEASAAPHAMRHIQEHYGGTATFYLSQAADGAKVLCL
Procedure, shortened: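 5 nM GALK / 100 uM galactose / 35 uM ATP, 20 mM HEPES pH8.0, 5 mM MgCl2, 60 mM NaCl, 1 mM DTT, 0.01% BSA (final). RT 1 h; Kinase-Glo Plus luminescence.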

[20] = biological target: Voltage-gated inwardly rectifying potassium channel KCNH2 (Homo sapiens) (UniProt Q12809); assay: qHTS Assay for Small Molecule Inhibitors of the Human hERG Channel Activity (AID 588834);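 note: lower thallium flux fluorescence means stronger hERG block; nearly all actives have a fitted effect of over 50% in size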; note: potency is the fitted concentration of half-maximal effect
Procedure, shortened: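 hERG-BacMam U2OS, 2000 cells/well; 0.7X FluxOR loading 1 hr RT dark; cpd ~10 min 37 °C; stim buffer; FDSS fluorescence 2 min @ 1 s; AC50 Hill fit.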

[21] = biological target: Endonuclease 4 (Escherichia coli (strain K12)) (UniProt P0A6C1); assay: Counterscreen for APE1 Inhibitors: qHTS Validation Assay for Inhibitors of Endonuclease IV (AID 1708); note: % is set by controls: 0 for no effect and ±100 for the full control effect
Procedure, shortened: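 Cleavage of a quenched abasic-site DNA duplex (50 nM, 5'-TAMRA, 3'-BHQ-2) by 2 nM enzyme is followed as fluorescence increase. Compounds are preincubated with enzyme 15 min at room temperature before substrate addition.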

[22] = qHTS Assay for Modulators of Human Peripheral Myelin Protein 22 (PMP22) Expression/Activity (AID 1967; active = well fitted curve in the direction sought with a large enough effect in the signal ratio; the % refers to the signal ratio;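 note: 0% = untreated cells and 100% end not stated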)
Procedure, shortened: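 Luminescence ratio of Pmp22 promoter-driven green luciferase to EF-alpha-driven red luciferase, in engineered mouse MSC80 Schwann cells, served as read-out. Compounds were incubated 24h; untreated cells defined 0% Activity; curves were classified by r2, magnitude and activity.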

[23] = Validation screen for small molecules that induce DNA re-replication in SW480 colon adenocarcinoma cells (AID 504364); note: potency is the fitted concentration of half-maximal effect
Procedure, shortened: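 Cells are treated 48 hr with test compound, stained 40 min with Hoechst at 37 C, and scanned for nuclear fluorescence; compounds inducing re-replication increase nuclei with elevated intensity.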

[24] = biological target: RecQ-like DNA helicase BLM (Homo sapiens) (UniProt P54132); assay: qHTS Validation Assay for Inhibitors of Bloom's syndrome helicase (BLM) (AID 2364);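 note: plate controls were DMSO vehicle for no effect and enzyme-free control for full effect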
Procedure, shortened: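 50 nM BLM preincubated 15 min at room temperature with compound in pH 8.0 Tris buffer containing 2.5 ug/ml poly(dI-dC); started with 200 nM TAMRA/BHQ-2 forked duplex and 2 mM ATP (final). Unwinding read as TAMRA fluorescence increase, two reads 2 h apart.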

CCOC(=O)c1c(-c2ccccc2)oc2ccc(O)cc12
inactive: Potency [1]

Cc1c(C)c2c(c(C)c1O)CCC(C)(CN1CCN(c3cc(N4CCCC4)nc(N4CCCC4)n3)CC1)O2 (stereo unspecified)
inactive: Potency [2] | outcome [3] | outcome [10] | outcome [11] | outcome [16] | outcome [17] | activation [18] -7.62% | outcome [19]
active: Potency [4] 0.562 µM | Potency [5] 0.501 µM | Potency [6] 0.891 µM | Potency [7] 0.501 µM | Potency [8] 0.355 µM | Potency [9] 0.891 µM | Potency [12] 4.47 µM | Potency [13] 1.65 µM | Potency [14] 1.85 µM | Potency [15] 11.2 µM | Potency [20] 7.08 µM

C[C@]12C[C@H](O)C3[C@@H](CCC4=CC(=O)CC[C@@]43C)[C@@H]1CC[C@@H]2C(=O)CO (stereo partly specified)
active: Potency [8] 11.2 µM
inactive: Potency [2] | outcome [3] | Potency [21] | Potency [9] | outcome [22] | outcome [11] | Potency [12] | Potency [14] | Potency [15] | outcome [17] | outcome [19] | Potency [23] | Potency [20]

CCC(=O)N(CCC(c1ccccc1)c1ccco1)Cc1cccs1 (stereo unspecified)
inactive: Potency [1]

COc1cc2c(cc1O)CCC1C2CC[C@]2(C)[C@@H](O)CC[C@@H]12 (stereo partly specified)
inactive: Potency [2] | outcome [3] | Potency [4] | Potency [6] | Potency [7] | Potency [9] | outcome [10] | outcome [11] | Potency [13] | Potency [14] | outcome [16] | outcome [17] | activation [18] 1% | outcome [19]
active: Potency [8] 15.8 µM | Potency [23] 4.61 µM

C[C@H]1c2cccc(O)c2C(O)=C2C(=O)[C@]3(O)C(O)=C(C(N)=O)C(=O)C(N(C)C)[C@@H]3[C@@H](O)C21 (stereo partly specified)
inactive: Potency [2] | outcome [3] | Potency [21] | outcome [22] | outcome [10] | outcome [11] | Potency [24] | Potency [15] | outcome [16] | activation [18] -0.125% | outcome [19] | Potency [20]
active: Potency [4] 4.47 µM | Potency [5] 8.91 µM | Potency [6] 1 µM | Potency [7] 11.2 µM | Potency [8] 1 µM | Potency [9] 6.31 µM | Potency [13] 0.37 µM | Potency [14] 6.57 µM
